The record followed here is the supplement of paper PMC10849652.

Of roughly 7,900 targets only a part is listed; those with a hit were picked by preference. About 0.6% of all pairs of compound and target were hits. Unmarked numbers belong to inactive results.

UniProt Q9BY42, sequence (Q9BY42 whole entry, looked up): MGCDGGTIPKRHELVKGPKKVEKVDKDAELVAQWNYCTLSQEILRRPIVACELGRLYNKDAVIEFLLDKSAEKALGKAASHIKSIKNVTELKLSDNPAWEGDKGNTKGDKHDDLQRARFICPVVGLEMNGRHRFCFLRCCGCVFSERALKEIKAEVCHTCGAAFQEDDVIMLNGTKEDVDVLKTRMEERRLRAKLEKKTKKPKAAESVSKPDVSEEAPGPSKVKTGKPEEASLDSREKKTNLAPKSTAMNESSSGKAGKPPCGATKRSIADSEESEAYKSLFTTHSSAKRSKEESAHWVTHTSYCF
UniProt Q5T160, sequence (Q5T160 whole entry, looked up): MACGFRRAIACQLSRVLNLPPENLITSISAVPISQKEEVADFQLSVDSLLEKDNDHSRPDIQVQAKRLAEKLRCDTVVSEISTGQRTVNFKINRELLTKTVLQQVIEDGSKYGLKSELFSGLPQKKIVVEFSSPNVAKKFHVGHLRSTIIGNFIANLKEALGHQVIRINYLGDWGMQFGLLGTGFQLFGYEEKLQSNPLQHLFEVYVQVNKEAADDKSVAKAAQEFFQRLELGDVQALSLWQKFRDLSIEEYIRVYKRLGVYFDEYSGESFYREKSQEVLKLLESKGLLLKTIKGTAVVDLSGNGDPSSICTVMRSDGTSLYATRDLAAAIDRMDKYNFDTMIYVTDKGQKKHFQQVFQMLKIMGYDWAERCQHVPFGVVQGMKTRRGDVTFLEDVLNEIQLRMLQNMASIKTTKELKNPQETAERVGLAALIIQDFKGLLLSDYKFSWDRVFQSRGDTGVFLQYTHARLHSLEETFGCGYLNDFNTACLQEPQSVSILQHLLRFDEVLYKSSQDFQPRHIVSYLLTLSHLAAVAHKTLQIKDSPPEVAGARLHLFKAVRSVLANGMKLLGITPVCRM
UniProt O15127, sequence (O15127 whole entry, looked up): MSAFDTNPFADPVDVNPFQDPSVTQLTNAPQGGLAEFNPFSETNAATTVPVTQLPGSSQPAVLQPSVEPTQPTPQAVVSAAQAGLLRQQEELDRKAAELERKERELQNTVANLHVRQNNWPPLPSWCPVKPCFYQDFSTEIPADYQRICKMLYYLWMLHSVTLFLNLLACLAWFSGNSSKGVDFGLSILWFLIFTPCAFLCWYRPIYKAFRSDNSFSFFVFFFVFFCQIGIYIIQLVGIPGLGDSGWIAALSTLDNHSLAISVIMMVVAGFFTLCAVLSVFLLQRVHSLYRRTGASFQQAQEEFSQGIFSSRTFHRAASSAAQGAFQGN
UniProt Q9BQY4, sequence (Q9BQY4 whole entry, looked up): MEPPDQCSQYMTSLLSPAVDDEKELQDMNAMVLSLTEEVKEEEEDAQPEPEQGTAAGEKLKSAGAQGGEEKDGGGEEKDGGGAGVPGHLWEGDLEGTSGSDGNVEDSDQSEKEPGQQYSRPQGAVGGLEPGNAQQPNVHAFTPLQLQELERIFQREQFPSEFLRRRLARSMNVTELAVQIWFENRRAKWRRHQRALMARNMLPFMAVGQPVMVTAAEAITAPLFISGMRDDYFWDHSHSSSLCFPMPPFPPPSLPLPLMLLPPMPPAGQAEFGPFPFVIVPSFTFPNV
UniProt Q9BUV8, sequence (Q9BUV8 whole entry, looked up): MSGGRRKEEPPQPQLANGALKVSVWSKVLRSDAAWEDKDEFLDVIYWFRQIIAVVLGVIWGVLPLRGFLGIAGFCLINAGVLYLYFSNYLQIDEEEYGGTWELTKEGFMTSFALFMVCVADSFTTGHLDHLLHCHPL
UniProt Q8IZV5, sequence (Q8IZV5 whole entry, looked up): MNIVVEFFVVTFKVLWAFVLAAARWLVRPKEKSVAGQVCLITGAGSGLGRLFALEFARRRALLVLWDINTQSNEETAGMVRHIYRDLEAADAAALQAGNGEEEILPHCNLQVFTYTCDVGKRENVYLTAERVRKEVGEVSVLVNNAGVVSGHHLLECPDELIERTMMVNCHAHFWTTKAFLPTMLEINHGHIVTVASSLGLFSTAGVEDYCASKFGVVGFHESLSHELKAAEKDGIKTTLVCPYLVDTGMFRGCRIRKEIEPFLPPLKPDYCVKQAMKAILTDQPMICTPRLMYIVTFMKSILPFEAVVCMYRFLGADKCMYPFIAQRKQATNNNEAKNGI
UniProt Q86UA6, sequence (Q86UA6 whole entry, looked up): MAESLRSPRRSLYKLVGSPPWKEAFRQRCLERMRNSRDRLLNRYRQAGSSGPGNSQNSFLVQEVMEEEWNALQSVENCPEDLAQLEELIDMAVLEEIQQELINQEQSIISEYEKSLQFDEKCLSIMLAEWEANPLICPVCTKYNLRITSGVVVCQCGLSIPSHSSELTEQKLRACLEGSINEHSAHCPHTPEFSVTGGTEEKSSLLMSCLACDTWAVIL
UniProt Q9H4A4, sequence (Q9H4A4 whole entry, looked up): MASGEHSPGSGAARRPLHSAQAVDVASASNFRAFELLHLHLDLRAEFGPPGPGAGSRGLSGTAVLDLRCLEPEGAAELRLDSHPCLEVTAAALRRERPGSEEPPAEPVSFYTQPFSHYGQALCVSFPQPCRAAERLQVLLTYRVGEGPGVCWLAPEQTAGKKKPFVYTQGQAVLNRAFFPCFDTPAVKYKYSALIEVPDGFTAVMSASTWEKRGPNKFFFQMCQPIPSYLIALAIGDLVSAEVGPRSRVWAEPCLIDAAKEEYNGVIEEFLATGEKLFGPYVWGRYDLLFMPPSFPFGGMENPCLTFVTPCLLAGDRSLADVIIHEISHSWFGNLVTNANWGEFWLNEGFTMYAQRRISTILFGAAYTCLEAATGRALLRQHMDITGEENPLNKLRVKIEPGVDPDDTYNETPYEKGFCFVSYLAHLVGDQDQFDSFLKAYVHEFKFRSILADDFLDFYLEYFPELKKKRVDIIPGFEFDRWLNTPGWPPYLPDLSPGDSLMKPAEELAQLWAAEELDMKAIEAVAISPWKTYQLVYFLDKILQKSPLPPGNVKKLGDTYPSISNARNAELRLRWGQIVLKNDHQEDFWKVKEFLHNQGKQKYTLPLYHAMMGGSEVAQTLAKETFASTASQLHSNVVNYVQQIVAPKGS
UniProt O14796, sequence (O14796 whole entry, looked up): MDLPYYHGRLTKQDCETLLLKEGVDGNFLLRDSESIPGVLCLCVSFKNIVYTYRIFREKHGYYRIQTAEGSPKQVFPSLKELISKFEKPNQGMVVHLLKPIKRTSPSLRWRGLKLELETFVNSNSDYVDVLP
UniProt O43819, sequence (O43819 whole entry, looked up): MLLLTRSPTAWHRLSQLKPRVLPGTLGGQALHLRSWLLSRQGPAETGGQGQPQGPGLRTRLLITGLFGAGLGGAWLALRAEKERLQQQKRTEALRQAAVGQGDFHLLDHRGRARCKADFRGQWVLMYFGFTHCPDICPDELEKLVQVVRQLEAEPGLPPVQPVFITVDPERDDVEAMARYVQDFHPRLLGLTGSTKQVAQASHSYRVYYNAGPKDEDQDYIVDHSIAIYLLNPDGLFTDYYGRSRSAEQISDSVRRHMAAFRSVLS
UniProt P41440, sequence (P41440 whole entry, looked up): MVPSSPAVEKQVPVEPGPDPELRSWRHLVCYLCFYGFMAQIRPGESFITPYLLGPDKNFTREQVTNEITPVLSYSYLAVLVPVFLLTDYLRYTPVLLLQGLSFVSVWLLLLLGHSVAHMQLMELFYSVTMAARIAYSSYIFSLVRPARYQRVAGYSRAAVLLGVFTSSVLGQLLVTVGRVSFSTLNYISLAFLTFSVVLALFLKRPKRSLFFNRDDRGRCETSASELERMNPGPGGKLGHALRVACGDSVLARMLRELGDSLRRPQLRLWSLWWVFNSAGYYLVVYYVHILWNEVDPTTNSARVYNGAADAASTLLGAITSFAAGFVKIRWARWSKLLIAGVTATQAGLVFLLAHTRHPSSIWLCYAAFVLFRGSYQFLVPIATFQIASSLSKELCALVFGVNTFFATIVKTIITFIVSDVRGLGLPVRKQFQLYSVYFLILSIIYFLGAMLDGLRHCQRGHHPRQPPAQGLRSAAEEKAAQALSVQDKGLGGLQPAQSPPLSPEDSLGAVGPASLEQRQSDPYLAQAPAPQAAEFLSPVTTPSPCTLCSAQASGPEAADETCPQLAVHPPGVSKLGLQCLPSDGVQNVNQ
UniProt Q96EU6, sequence (Q96EU6 whole entry, looked up): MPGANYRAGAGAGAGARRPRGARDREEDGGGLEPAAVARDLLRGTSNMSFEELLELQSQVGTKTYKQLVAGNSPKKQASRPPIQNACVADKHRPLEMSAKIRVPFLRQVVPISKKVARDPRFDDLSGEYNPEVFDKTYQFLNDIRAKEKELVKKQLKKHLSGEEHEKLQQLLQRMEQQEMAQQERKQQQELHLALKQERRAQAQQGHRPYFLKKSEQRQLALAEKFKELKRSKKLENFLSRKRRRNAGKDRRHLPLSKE
UniProt P51812, sequence (P51812 whole entry, looked up): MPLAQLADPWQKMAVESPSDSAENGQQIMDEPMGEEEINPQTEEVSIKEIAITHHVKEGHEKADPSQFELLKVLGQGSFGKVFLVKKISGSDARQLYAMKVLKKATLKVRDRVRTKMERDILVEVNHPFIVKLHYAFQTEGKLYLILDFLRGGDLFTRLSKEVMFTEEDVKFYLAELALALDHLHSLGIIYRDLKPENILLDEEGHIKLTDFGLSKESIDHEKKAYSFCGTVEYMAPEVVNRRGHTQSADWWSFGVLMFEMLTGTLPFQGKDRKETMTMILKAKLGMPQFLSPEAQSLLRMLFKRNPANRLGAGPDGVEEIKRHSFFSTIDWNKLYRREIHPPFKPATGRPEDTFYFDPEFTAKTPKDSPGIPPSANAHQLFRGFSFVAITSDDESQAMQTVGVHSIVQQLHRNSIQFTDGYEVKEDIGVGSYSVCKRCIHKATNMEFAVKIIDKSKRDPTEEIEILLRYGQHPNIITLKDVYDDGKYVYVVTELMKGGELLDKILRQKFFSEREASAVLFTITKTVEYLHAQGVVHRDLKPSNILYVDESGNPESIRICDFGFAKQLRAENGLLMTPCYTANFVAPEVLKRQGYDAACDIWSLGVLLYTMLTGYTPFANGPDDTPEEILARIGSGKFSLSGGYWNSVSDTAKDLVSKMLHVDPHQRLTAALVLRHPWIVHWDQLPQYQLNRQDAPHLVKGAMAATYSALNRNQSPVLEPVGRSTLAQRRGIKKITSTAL

Compound in the first experiment: CCCCN(Cc1ccc(C(=O)NO)cc1)C(=O)Nc1ccccc1 [Nexturastat A]
Nature of the experiment: log2 fold change, soluble protein after heating vs DMSO (PISA); higher = thermal stabilisation; K562 cells, 10 uM, 30 min; active = over 0.2 and 3.5 SD of the protein, either way, in both replicates (recomputed). The method, boiled down: (§1)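 Values are thermal stability changes relative to control samples and are taken from duplicates. They are stated as log2 fold changes. Before quantification by TMTpro 16plex LC-MS/MS with equalised channel sums, K562 cells at 2×10^6 cells/mL were treated with 10 μM compound for 30 min, heated in aliquots for 3 min across 48°C-58°C, pooled, extracted in PBS with 0.5% NP-40 at 4°C, and centrifuged at 21,000xg for 90 min to give the soluble supernatant.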
As to SERINC1 (UniProt Q9NRX5), the log2 fold change is 0.053.
With SCO2 (UniProt O43819), the log2 fold change was 0.269.
Still for that read-out and setting: in the case of SELENOH (UniProt Q8IZQ5) it was 0.089.
On the same count and under the same terms, in the case of RPS25 (UniProt P62851) it was 0.11.
As to RTF2 (UniProt Q9BY42), the log2 fold change was 0.004.
For the target RAB5IF isoform 5 (UniProt Q9BUV8), the log2 fold change is -0.143.
As to RPAIN isoform 8 (UniProt Q86UA6), the log2 fold change was -0.017.

Compound in a further experiment: CCCS(=O)(=O)Nc1ccc(F)c(C(=O)c2c[nH]c3ncc(-c4ccc(Cl)cc4)cc23)c1F [vemurafenib]
The description is as above. The essentials: as §1
As to RARS2 (UniProt Q5T160), the log2 fold change was 0.019.
In the case of RRP36 (UniProt Q96EU6), the log2 fold change was -0.117.
The same measure, in the same setting: the same measure for RCOR1 (UniProt Q9UKL0): 0.016; for RPS18 (UniProt P62269): -0.125; for RPA3 (UniProt P35244): 0.298 (active).
RPS6KA3 (UniProt P51812): the log2 fold change is 0.001.
With RHOXF2 (UniProt Q9BQY4), the log2 fold change was -0.015.
Turning to SCAMP2 (UniProt O15127), the log2 fold change is 0.081.
Same read-out and setting: in the case of RAD50, A0A494C0Y7 it was 0.045; in that of RNF167 (UniProt Q9H6Y7), 0.031.
Turning to SLC19A1 (UniProt P41440), the log2 fold change is 0.002.
For SH2D1B (UniProt O14796), the log2 fold change was 0.048.
Turning to RHOA (UniProt P61586), the log2 fold change is -0.042.
For the target RNPEP (UniProt Q9H4A4), the log2 fold change is 0.058.
In the case of RAB3IL1 (UniProt E9PK89), the log2 fold change is -0.08.
RDH10 (UniProt Q8IZV5): the log2 fold change is -0.016.
